Methyltransferases: Primary Screen for Target Class Profiling of Small Molecule Inhibitors of Methyltransferases; purified enzyme, MTase-Glo SAH luminescence; stronger effect = lower value; calls only at 40 µM; actives 3.9% (n = 25,000); call rule not given here
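Each enzyme was reacted with SAM and its substrate, with compounds tested once at 40 uM; SAH formed was read by MTase-Glo luminescence.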
* hit, by the source's call; ! = not active in a repeat. Many of the other results were omitted from the sample, so hits are more common in it than they were. % is scaled to controls: 0 for no effect and ±100 for the full control effect.

CC[C@H](C)[C@H](NC(=O)[C@H]1CCCCN1C)C(=O)N(COC(=O)CC(C)C)[C@H](C[C@@H](OC(C)=O)c1nc(C(=O)N[C@@H](Cc2ccc(O)cc2)C[C@H](C)C(=O)O)cs1)C(C)C was read as Methyltransferases inactive.
N#C/C(=C/c1ccc(O)c(O)c1)C(N)=S was read as Methyltransferases active!.
`Cc1cc(C)cc(NC(=O)N2Cc3ccccc3-n3cccc3C2c2ccc(Cl)cc2)c1` (centres undefined) gave Methyltransferases inactive.
Screening CCOc1ccc(C2c3cccn3-c3ccccc3CN2C(=O)Nc2ccccc2OC)cc1 (centres undefined) returned Methyltransferases inactive.
`CC(=O)NCCc1c[nH]c2ccccc12` gave Methyltransferases inactive.
Screening N#Cc1cn([C@@H]2O[C@H](CO)[C@H](O)[C@@H]2O)c2ncnc(N)c12 returned Methyltransferases active.
`COc1ccc(CNC(=O)/C=C/c2ccc3[nH]cc(CCN(C)C)c3c2)cc1` gave Methyltransferases active.
COc1ccc(C2c3cccn3-c3ccccc3CN2C(=O)Nc2ccc(F)c(Cl)c2)cc1 (centres undefined) was read as Methyltransferases inactive.
`COc1cc(N2CCN(C)CC2)ccc1N` gave Methyltransferases active.
For COc1cccc(CNC(=O)N2Cc3ccccc3-n3cccc3C2c2cccc(C)c2)c1 (centres undefined) the results were Methyltransferases inactive.
Screening COc1ccc(OC)c(NC(=O)N2Cc3ccccc3-n3cccc3C2c2ccc(F)cc2)c1 (centres undefined) returned Methyltransferases inactive.
`CC(C)c1ccc(C2c3cccn3-c3ccccc3CN2C(=O)Nc2ccc3c(c2)OCCO3)cc1` (centres undefined) gave Methyltransferases inactive.
COc1ccc(C2c3cccn3-c3ccccc3CN2C(=O)Nc2ccccc2Cl)cc1 (centres undefined) was read as Methyltransferases inactive.
`O=C(Nc1ccc(Br)cc1)N1Cc2ccccc2-n2cccc2C1c1ccccc1` (centres undefined) gave Methyltransferases inactive.
COc1ccc(C2c3cccn3-c3ccccc3CN2C(=O)Nc2cc(Cl)ccc2OC)cc1 (centres undefined) was read as Methyltransferases inactive.
Screening COCCCNC(=O)N1Cc2ccccc2-n2cccc2C1c1cccs1 (centres undefined) returned Methyltransferases inactive.
Screening CC(N)c1cccc(Cl)c1Cl (centres undefined) returned Methyltransferases active.
For CCc1ccc(C2c3cccn3-c3ccccc3CN2C(=O)Nc2cccc(Br)c2)cc1 (centres undefined) the results were Methyltransferases inactive.
Screening CCn1c(CO)nnc1C1CC(NC(=O)c2cnn(Cc3ccccc3)c2)C1 (centres undefined) returned Methyltransferases inactive.
CN1CCC[C@@H]1Cc1c[nH]c2ccc(Nc3ncccc3[N+](=O)[O-])cc12 was read as Methyltransferases active.
CCC1c2cccn2-c2ccccc2CN1C(=O)Nc1ccc(C)c(F)c1 (centres undefined) was read as Methyltransferases inactive.
`N#Cc1ccc(N2CCN(C(=O)COc3ccc4[nH]cc(CCN)c4c3)CC2)cc1` gave Methyltransferases active.
For CC1c2cccn2-c2ccccc2CN1C(=O)Nc1ccccc1 (centres undefined) the results were Methyltransferases inactive.
Screening COC(=O)c1ccc(NC(=O)N2Cc3ccccc3-n3cccc3C2c2ccccc2Cl)cc1 (centres undefined) returned Methyltransferases inactive.
COc1ccc(C2c3cccn3-c3ccccc3CN2C(=O)Nc2ccc(C)c(C)c2)cc1OC (centres undefined) was read as Methyltransferases inactive.
Screening CC1CCN(CC2CCCCCN2C(=O)Cc2ccccc2)CC1 (centres undefined) returned Methyltransferases inactive.
C=C[C@H]1[C@H](O[C@@H]2O[C@H](CO)[C@@H](O)[C@H](O)[C@H]2O)OC=C2C(=O)OCC[C@H]21 was read as Methyltransferases inactive.
`COc1ccccc1-c1cc([C@H]2CN3CC[C@H]2C[C@@H]3CNC(=O)N2CCOCC2)n(C)n1` gave Methyltransferases inactive.
CCc1ccc(C2c3cccn3-c3ccccc3CN2C(=O)Nc2ccccc2C(F)(F)F)cc1 (centres undefined) was read as Methyltransferases inactive.
CCCN1CCc2cc(O)cc3c2[C@H]1Cc1ccc(O)c(O)c1-3 was read as Methyltransferases active.

Screens: PubChem, National Center for Advancing Translational Sciences (NCATS)
